# Compound activity as filed in PubChem.
# Only some compounds are listed: those with a hit (about 6.5% of all), similar ones and a draw of the others.
# Marburg entry inh: blocks Marburg virus binding to or entry into cells. Marburg virus pseudotyped entry inhibition, cell reporter. 300,000 compounds, 1.8% hits. AID 540276. Potency, µM (series often up to 37.8 µM), for inactives: top-dose activity change, negative = inhibition, most hits filed as inhibitors; calls by dose curve; tested in HEK293 cells; further: potency means the concentration at half of the fitted maximal effect
# FMDV antiviral: blocks foot and mouth disease virus | FMDV antiviral cell-based qHTS | Potency, µM (highest dose often 57.9 µM), for inactives: at the top dose activity change, negative = inhibition, actives largely listed as inhibitors | 410,000 compounds, 1.2% hits | AID 1159524; calls by dose curve; tested in HEK293T cells; further: read-out not given here; potency means the concentration at half of the fitted maximal effect; nearly all actives have a fitted effect of over 45% in size
# Vaccinia Venus: inhibitors of vaccinia virus (Venus reporter); Vaccinia virus Venus reporter expression, fluorescence; Potency, µM (series often up to 36.5 µM), without a hit: top-dose activity change, negative = inhibition, hits mostly inhibitors; 330,000 compounds, 0.46% hits; AID 720580; calls by dose curve; tested in A549 cells; further: potency means the concentration at half of the fitted maximal effect; nearly all actives have a fitted effect of over 30% in size
# HCMV antiviral: inhibitors of human cytomegalovirus; HFF cells, HCMV-luciferase reporter, 72 h; active compounds read low; AID 1259415; 410,000 compounds, 4.5% hits; activity change, negative = inhibition, % at 57.5 µM; in the data active means activity change below about -60%; inconclusive means no clear call, values can overlap the other calls; inactive means above about -39%
#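 HFF cells seeded 16 h at 37C, treated with compounds, infected with luciferase-reporter HCMV at MOI 1 PFU/cell; luciferase read at 72 h post infection, normalized to buffer-only and Salinomycin controls.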
# VACV mCherry inh: vaccinia inhibition (mCherry reporter) | Vaccinia virus mCherry reporter infection, fluorescence | Potency, µM (series often up to 36.5 µM), inactives show top-dose activity change, negative = inhibition, usual class: inhibitors | 310,000 compounds, 0.63% hits | AID 720579; calls by dose curve; tested in A549 cells; further: potency means the concentration at half of the fitted maximal effect; nearly all actives have a fitted effect of over 35% in size
# Lassa entry inh: blocks Lassa virus binding to or entry into cells | Potency, µM (top dose mostly 37.9 µM), inactives show at the highest dose activity change, negative = inhibition, hits mostly inhibitors | Lassa virus pseudotype entry inhibition, cell reporter | 300,000 compounds, 1.2% hits | AID 540256; calls by dose curve; tested in HEK293 cells; further: potency means the concentration at half of the fitted maximal effect; nearly all actives have a fitted effect of over 50% in size
# Numbers without * were called inactive; i = inactive; ? = inconclusive; . = no result shown; ! = not active in a repeat; [ ] = remark or other dose. On the % scale 0 is the no-effect control and ±100 the full control effect.
SMILES,Marburg entry inh,FMDV antiviral,Vaccinia Venus,HCMV antiviral,VACV mCherry inh,Lassa entry inh
Cc1ccc(NC(=O)Nc2cccc([N+](=O)[O-])c2)cc1F,?,-2%,?,-100*,?,?
O=C(CCCc1nc(-c2ccccc2)no1)Nc1cccnc1,?,0%,-17%,-24,-16%,-11%
CC1(C)Cc2ccccc2C(c2cc3ccccc3oc2=O)=N1,1%,-16%,?,-70*,.,-1%
CCCCCCCCCCCCCCCCCCNc1ccn(C2OC(COP(=O)(O)OCC3OC(n4cc(F)c(=O)[nH]c4=O)CC3O)C(O)C2O)c(=O)n1 (configuration not stated),?,-5%,?,-88*,0.32µM*,?
Cc1cccn2c(=O)c3cc(C(=O)NC4CCCCC4)c(=N)n(Cc4ccccc4)c3nc12,-16%[46.1 µM],-21%,-8%,-61*,i,?
O=C(Nc1ccc(OC(F)F)cc1)Nc1cccc(C(F)(F)F)c1,?,0%,?,-80*,-25%,?
CCOc1cc2[nH]c(=O)n(CCCCC(=O)N3CCN(c4ccccc4OC)CC3)c(=O)c2cc1OCC,.,-12%,-14%,2,-21%,2%[46.1 µM]
COc1cc(Nc2ncc3c(n2)CCN(C(=O)Nc2ccc(C(C)C)cc2)C3)cc(OC)c1OC,.,-19%,-22%,?,-10%,.
O=C(CCC1CCCN(C(=O)c2ccc3[nH]ccc3c2)C1)N1CCN(c2ccccn2)CC1 (configuration not stated),?,?,-18%,-83*,-2%,?
COCCNC(=O)C(C)(C)n1cc(NC(=O)COCc2ccccc2)cn1,.,.,.,1,.,.
COc1ccc2cc3c(N)nn(C(=O)Cc4ccc(Cl)cc4)c3nc2c1,.,-3%,-13%,-67*,?,.
C/C(=N\NC(=S)Nc1ccc(C)cc1)c1cccc(N)c1,21%[46.1 µM],48%,-14%,33,-13%,-11%
O=c1cnn([C@@H]2O[C@H](CO)[C@@H](O)[C@H]2O)c(=O)[nH]1,?,-6%,0%,.,?,0.092µM*
CCN(CC)CCNC(=O)CCc1c(C)nc2c(c(C)nn2-c2ccc(C)c(C)c2)c1C,.,-17%,.,-98*,.,.
Cc1ccc(NC(=O)C2=C(c3ccccc3)S(=O)(=O)CCS2(=O)=O)cc1,?,25µM*,?,-99*,?,?
NC(CCc1ccccc1)c1csc(NC(=O)Nc2cccc(C(F)(F)F)c2)n1 (configuration not stated),.,-23%,?,-98*,?,.
Cc1cccc(CN2CCc3nc(N4CCN(c5ccccn5)CC4)ncc3C2)c1,.,14µM*,?,?,?,-30%[46.1 µM]
O=[N+]([O-])c1ccccc1-c1cc(-c2ccccc2Br)no1,.,.,.,71,.,.
O=c1c2ccccc2nc(-c2ccc(Cl)cc2)n1CCCCOc1ccc(F)cc1,19%[46.1 µM],-10%,-9%,15,-3%,1%[46.1 µM]
CCOc1ccc(Nc2oc(/C=C/c3cccc(OC)c3)nc2C#N)cc1,7%[46.1 µM],-14%,-2%,20,-18%,0%[46.1 µM]
Cc1cc(=O)n2nc(N3CCCC(C(=O)NC4CCC(C)CC4)C3)sc2n1 (configuration not stated),-1%[46.1 µM],3%,-6%,-61*,i,19%[46.1 µM]
O=C(NCc1ccco1)c1ccc2c(c1)N(Cc1ccccc1)C(=O)CS2,?,-14%,-11%,?,-15%,?
COc1ccc(-c2cnc(SCC(=O)Nc3nc(C(C)(C)C)cs3)n2Cc2ccco2)cc1,?,?,-17%,-19,.,13µM*
CCC(=O)N1CCc2cc(Br)cc(S(=O)(=O)N3CCC(C(=O)Nc4ccccc4F)CC3)c21,4%[46.1 µM],8%,-26%,-6,-26%,-30%[46.1 µM]
Cc1ccccc1NC(=O)Cn1c(SCC(=O)Nc2ccc(F)cc2)nc2ccccc21,.,-16%,-22%,-64*,-10%,-25%[46.1 µM]
SMILES,Marburg entry inh,FMDV antiviral,Vaccinia Venus,HCMV antiviral,VACV mCherry inh,Lassa entry inh
C(=NNc1ccc2ccccc2n1)c1ccccn1,.,7.9µM*,?,-101*,1.8µM*,.
COCc1c(C(=O)OCC(=O)N2c3ccccc3NC(=O)C2(C)C)oc2ccccc12,?,25µM*,.,7,.,-8%
Cc1nc2c(ccc3nc(NC(=O)Cc4cccc5ccccc45)sc32)s1,-3%,?,-17%,-16,9%,?
Cc1c(C)c2c(c(C)c1O)CC[C@@](C)(CCC[C@H](C)CCC[C@H](C)CCCC(C)C)O2,.,-19%,-18%,104,-2%,.
O=C(Nc1ccc(F)cc1F)N1CCCN(c2ccc(C(F)(F)F)cn2)CC1,?,?,?,-37,?,-11%
O=C(CSc1ncnc2sc3c(c12)CCCCC3)NCc1ccco1,?,5%,-22%,-9,-29%,?
Cc1cc(C)c(S(=O)(=O)OC[C@H]2C=CC[C@@H](CCC[C@H]3O[C@H](C(=O)OC(C)C)CC[C@@H]3C)O2)c(C)c1,-14%[14.2 µM],.,.,.,.,.
C=CCn1c(O)c(N=NC(=S)Nc2ccccc2C)c2cc(S(=O)(=O)N3CCOCC3)ccc21,?,-26%,-10%,-74*,-19%,?
CC(C)c1ccc(NC(=O)CCCN2C(=S)NC(C)(C)CC2C)cc1 (configuration not stated),-3%[46.1 µM],12%,-15%,-86*,i,0%[46.1 µM]
CC1(C)CC(N2CCCC2)=CC(=[N+]2CCCC2)C1,2.1µM*,?,.,-94*,.,?
Cc1ccc(C(=O)c2cn(Cc3cccc(C)c3)c3nc(C)ccc3c2=O)cc1,?,-27%,-12%,-6,-13%,-27%[46.1 µM]
COc1ccc(-c2c[n+](CC(=O)c3cccs3)c3n2CCC3)cc1,-17%,0%,-23%,1,-3%,-11%
CC(=O)c1ccc2c(c1)N(Cc1ccccc1Cl)C(=O)C(C)S2 (configuration not stated),.,-1%,-5%,-98*,33%,.
O=C(Nc1ccccc1C(=O)Nc1ccccc1C(=O)O)c1ccccc1,?,0%,-11%,-60*,-19%,?
COc1ccc(S(=O)(=O)N2CCN=C2SCc2cccc(C)c2)cc1,?,?,-14%,-75*,0%,?
CN(N=O)c1cc(O)ccc1O,?,.,.,.,.,16µM*
CCCN(CCC)c1nc(-c2ccccc2F)nc2ccccc12,.,?,-3%,-2,-13%,5%[46.1 µM]
CC(C)=CCCC(C)=CCON=C1C[C@@H](O)[C@@H](O)[C@@H]2[C@H]3C(=O)N(Cc4ccc5c(c4)OCO5)C(=O)[C@@H]3CC[C@H]12,-17%[14.2 µM],.,.,.,.,?
CO[C@H]1[C@H](NC(=O)C(C)C)c2ccccc2C12CCN(Cc1c(C)nn(C)c1Cl)CC2,.,9%,2%,.,-8%,.
COc1ccc2nc(Nc3nc(CSc4ccc(C)cc4)cc(=O)[nH]3)nc(C)c2c1,-1%[46.1 µM],4%,-1%,-67*,9%,8%
CCOc1ccc(NS(=O)(=O)c2ccc(C(=O)N3CCCC(C)C3)cc2)cc1 (configuration not stated),?,0%,-9%,-63*,-28%,?
CCN1CCN(c2ncc(C(=O)Nc3cc(Cl)ccc3OC)c3ccccc23)CC1,2µM*,-25%,?,19,?,?
CC(C)OCCCNC(=O)c1nn(C)c2c1CSc1ccccc1-2,12%[46.1 µM],20%,1%,-39,-4%,21%[46.1 µM]
CCC(C(=O)NCCCN1CC(C)CC(C)C1)n1nc(C)c2sc3ccccc3c2c1=O (configuration not stated),.,0%,.,-73*,.,.
